B1: PhoQ; a variant is named by its letters at X, in order, P23837 (parent)
chain: MKKLLRLFFPLSLRVRFLLATAAVVLVLSLAYGMVALIGYSVSFDKTTFRLLRGESNLFYTLAKWENNKLHVELPENIDKQSPTMTLIYDENGQLLWAQRDVPWLMKMIQPDWLKSNGFHEIEADVNDTSLLLSGDHSIQQQLQEVREDDDDAEMTHSVAVNVYPATSRMPKLTIVVVDTIPVELKSSYMVWSWFIYVLSANLLLVIPLLWVAAWWSLRPIEALAKEVRELEEHNRELLNPATTRELTSLVRNLNRLLKSERERYDKYRTTLTDLTHSLKTPLXXLQXXLRSLRSEKMSVSDAEPVMLEQISRISQQIGYYLHRASMRGGTLLSRELHPVAPLLDNLTSALNKVYQRKGVNISLDISPEISFVGEQNDFVEVMGNVLDNACKYCLEFVEISARQTDEHLYIVVEDDGPGIPLSKREVIFDRGQRVDTLRPGQGVGLAVAREITEQYEGKIVAGESMLGGARMEVIFGRQHSAPKDE

In all, about 140,000 sequences were measured (“enrichment ratio after two sorts for PhoP signalling”: median about 0, highest 2% from about 11 on). The sample as a whole holds a higher share of the highest values than the screen did.

The variants in the assay derive from B1. In words: enrichment ratio after two sorts for PhoP signalling (ratio (wild type AVST 3.29)); higher = more functional. The following applies: with PhoP (E. coli).
On to KCSM, for which the enrichment ratio is no more than 0.25.

For the variant TCLA, the enrichment ratio stood at 11.9.

As for TCAS, the enrichment ratio was found to be 12.2.

Turning to TCVP, the enrichment ratio is no more than 0.25.

For the variant TCNY, the enrichment ratio was determined as 9.63.

In the case of TCLT, the enrichment ratio is 4.19.

RVLR: the enrichment ratio is no more than 0.25.

As to ENDI, the enrichment ratio is no more than 0.25.

Consider MVRF, for which the enrichment ratio is no more than 0.25.

In the case of HGLK, the enrichment ratio was no more than 0.25.

As to GGGP, the enrichment ratio is no more than 0.25.

With KHVK, the enrichment ratio was no more than 0.25.

As to FCAN, the enrichment ratio is no more than 0.25.

In the case of TCLK, the enrichment ratio worked out at 13.1.

For the variant FCLK, the enrichment ratio came out at 1.84.

Turning to VCMT, the enrichment ratio is no more than 0.25.

With HVSC, the enrichment ratio is no more than 0.25.

With KCLK, the enrichment ratio was no more than 0.25.

Take TCSC: the enrichment ratio is 12.3.

With TCMT, the enrichment ratio came out at 14.5.

In the case of KCSC, the enrichment ratio was no more than 0.25.

In the case of TCAN, the enrichment ratio was found to be 25.6.

As to TCIT, the enrichment ratio was no more than 0.25.

With KCAN, the enrichment ratio is no more than 0.25.

In the case of NFFS, the enrichment ratio is no more than 0.25.

For FFPR, the enrichment ratio is no more than 0.25.

Turning to DMHV, the enrichment ratio was no more than 0.25.

On to ETAR, for which the enrichment ratio was no more than 0.25.

Turning to KLGR, the enrichment ratio is no more than 0.25.

Turning to TCDD, the enrichment ratio is no more than 0.25.

For LSTQ, the enrichment ratio is no more than 0.25.

Turning to TCTW, the enrichment ratio is 10.8.

For KCSN, the enrichment ratio was no more than 0.25.

For TCGD, the enrichment ratio is 20.3.

In the case of TCAQ, the enrichment ratio was found to be 15.5.

Regarding TCSN, the enrichment ratio came out at 20.

In the case of TCYD, the enrichment ratio is no more than 0.25.

As for TCTQ, the enrichment ratio is 21.4.

As to VCAQ, the enrichment ratio is no more than 0.25.

As to KCAQ, the enrichment ratio was no more than 0.25.

Take FCSN: the enrichment ratio was no more than 0.25.

HFQA: the enrichment ratio is no more than 0.25.

FHFW: the enrichment ratio is no more than 0.25.

As for KCDC, the enrichment ratio was no more than 0.25.

In the case of TKEF, the enrichment ratio is no more than 0.25.

Consider SVFR, for which the enrichment ratio turned out to be 0.428.

With SAGS, the enrichment ratio was found to be 3.14.

SRYF: the enrichment ratio was no more than 0.25.

With IHVG, the enrichment ratio is no more than 0.25.

For the variant LNTP, the enrichment ratio was no more than 0.25.

Turning to NEMN, the enrichment ratio is no more than 0.25.

In the case of TALV, the enrichment ratio was 10.2.

Turning to EMAS, the enrichment ratio was no more than 0.25.

Regarding ESQI, the enrichment ratio is no more than 0.25.

In the case of KCSA, the enrichment ratio was no more than 0.25.

As for TCSY, the enrichment ratio was 13.3.

Regarding HVSY, the enrichment ratio was no more than 0.25.

Regarding TCAK, the enrichment ratio was 11.2.

Turning to VEGF, the enrichment ratio was no more than 0.25.

With VCAK, the enrichment ratio was no more than 0.25.

Regarding TCGF, the enrichment ratio came out at 12.5.

For FCSA, the enrichment ratio was no more than 0.25.

For the variant KCAK, the enrichment ratio is no more than 0.25.

Regarding TCHF, the enrichment ratio was found to be 8.33.

Turning to KCSY, the enrichment ratio is no more than 0.25.

For TCSA, the enrichment ratio is 18.5.

YCQN: the enrichment ratio was no more than 0.25.

Consider DLMC, for which the enrichment ratio was no more than 0.25.

For the variant PANG, the enrichment ratio is no more than 0.25.

On to THES, for which the enrichment ratio is no more than 0.25.

On to THGV, for which the enrichment ratio was 1.56.

PMKY: the enrichment ratio is no more than 0.25.

TLGR: the enrichment ratio is no more than 0.25.

Turning to GLIF, the enrichment ratio was no more than 0.25.

Turning to TCSL, the enrichment ratio stood at 16.4.

With FCSL, the enrichment ratio stood at 0.351.

For the variant TCWI, the enrichment ratio was 1.27.

TCCL: the enrichment ratio came to 13.8.

ACGL: the enrichment ratio turned out to be 2.96.

As for VECL, the enrichment ratio turned out to be 2.59.

With TCNS, the enrichment ratio was determined as 16.1.

Consider ACSL, for which the enrichment ratio was determined as 16.6.

For KCCL, the enrichment ratio was no more than 0.25.

GQSL: the enrichment ratio is no more than 0.25.

Turning to TCDS, the enrichment ratio came out at 1.7.

Consider KCSL, for which the enrichment ratio was no more than 0.25.

As to IIGM, the enrichment ratio is no more than 0.25.

QKHF: the enrichment ratio was no more than 0.25.

For LRCK, the enrichment ratio was no more than 0.25.

NVPP: the enrichment ratio was no more than 0.25.

As for APIR, the enrichment ratio is no more than 0.25.

For AWVY, the enrichment ratio was no more than 0.25.

Turning to ELQD, the enrichment ratio was no more than 0.25.

In the case of SGPP, the enrichment ratio was no more than 0.25.

Turning to HHVH, the enrichment ratio is no more than 0.25.

Take TICC: the enrichment ratio worked out at 2.66.

Regarding KPAP, the enrichment ratio is no more than 0.25.

With AQWF, the enrichment ratio is no more than 0.25.

Consider KCAY, for which the enrichment ratio was no more than 0.25.

Take TCSS: the enrichment ratio amounted to 15.

As for FCSS, the enrichment ratio was no more than 0.25.

For TCVA, the enrichment ratio is no more than 0.25.

Regarding TCYI, the enrichment ratio was found to be 1.36.

On to TCAY, for which the enrichment ratio came out at 14.1.

With TCSK, the enrichment ratio was 13.7.

With KCSS, the enrichment ratio is no more than 0.25.

On to TCNT, for which the enrichment ratio worked out at 7.62.

With TCDT, the enrichment ratio was no more than 0.25.

For the variant TCSR, the enrichment ratio worked out at 5.34.

In the case of TCAT, the enrichment ratio amounted to 14.5.

On to LFWM, for which the enrichment ratio was no more than 0.25.

Regarding NNTR, the enrichment ratio is no more than 0.25.

For the variant IGVH, the enrichment ratio is no more than 0.25.

On to WSVN, for which the enrichment ratio was no more than 0.25.

Regarding HDQK, the enrichment ratio was no more than 0.25.

Take LDIL: the enrichment ratio was no more than 0.25.

MIIK: the enrichment ratio is no more than 0.25.

Take KCAG: the enrichment ratio was no more than 0.25.

As to FCAG, the enrichment ratio was no more than 0.25.

As for VCLN, the enrichment ratio amounted to 2.29.

As to TCAG, the enrichment ratio turned out to be 12.5.

Regarding TCNE, the enrichment ratio worked out at 19.6.

Take TCLN: the enrichment ratio amounted to 13.6.

For the variant FCLC, the enrichment ratio was 7.16.

For TCLC, the enrichment ratio amounted to 23.4.

Regarding VCLC, the enrichment ratio came to 2.94.

As to TCHE, the enrichment ratio is no more than 0.25.

In the case of TCIE, the enrichment ratio is no more than 0.25.

In the case of FCLN, the enrichment ratio was found to be 3.94.

Regarding FAWY, the enrichment ratio is no more than 0.25.

On to SDGA, for which the enrichment ratio was no more than 0.25.

Turning to GPWK, the enrichment ratio is no more than 0.25.

In the case of LRLK, the enrichment ratio was no more than 0.25.

SNTI: the enrichment ratio stood at 10.1.

MHKW: the enrichment ratio was no more than 0.25.

In the case of IAWT, the enrichment ratio is no more than 0.25.

For DASW, the enrichment ratio is no more than 0.25.

In the case of TCEG, the enrichment ratio was no more than 0.25.

As for GWNG, the enrichment ratio was no more than 0.25.

Regarding QLVN, the enrichment ratio was no more than 0.25.

Consider FINA, for which the enrichment ratio was no more than 0.25.

On to ENVY, for which the enrichment ratio was no more than 0.25.

Regarding VEGI, the enrichment ratio was no more than 0.25.

TCIL: the enrichment ratio is no more than 0.25.

Consider KCSG, for which the enrichment ratio is no more than 0.25.

On to TCGL, for which the enrichment ratio is 13.5.

As to TCNL, the enrichment ratio stood at 4.28.

For TCSG, the enrichment ratio stood at 26.2.

Consider FCSI, for which the enrichment ratio is no more than 0.25.

For the variant GMGI, the enrichment ratio was no more than 0.25.

With KCSI, the enrichment ratio was no more than 0.25.

Turning to VCSG, the enrichment ratio was determined as 0.44.

On to TCSI, for which the enrichment ratio stood at 23.8.

Turning to TCGI, the enrichment ratio was 25.

For the origin of these results see a collection of fitness landscapes (doi:10.1126/science.1257360).
